According to PubChem BioAssay (NCI):
Compounds without any hit were thinned out: in the full panel of roughly 83,000, 20% have a hit.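 For each line, cells grew in 96-well plates with the test compound present at a single concentration for 48 hours.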 A number with no mark means an inactive call. Activity calls are given as the source filed them. Rule for the calls: active = growth percent below 10; inactive = the rest.

Legend:
Assay in all cases: NCI-60 one-dose screen, 48 h (100 = growth as untreated, 0 = no growth, -100 = all killed)
Details in all cases: 10 µM
[1] = tested on: NCI-H23 lung
[2] = tested on: NCI-H226 lung
[3] = tested on: NCI-H322M lung
[4] = tested on: HOP-62 NSCLC
[5] = tested on: NCI-H460 lung
[6] = tested on: NCI-H522 lung
[7] = tested on: A549/ATCC NSCLC
[8] = tested on: 786-0 renal
[9] = tested on: COLO 205 colon
[10] = tested on: DU-145 prostate

SMILES | growth [1] | growth [2] | growth [3] | growth [4] | growth [5] | growth [6] | growth [7] | growth [8] | growth [9] | growth [10]
CC(=O)N1N=C(c2ccc(Cl)cc2)CC1c1sc(Cl)nc1Cl (stereo not given) | 87.4% | 43.1% | 62.9% | 103% | 107% | 81% | 78.5% | 84.7% | 108% | 74.7%
COc1ccc2c(c1)sc1nc(-c3ccccc3)c(-c3ccc(O)c(OC)c3)n12 | 88.2% | 94.1% | 89.7% | 79.1% | 69.8% | 76.4% | 64.2% | 84.9% | 71.4% | 107%
COc1ccc(Cl)cc1-n1nnc(-c2nc3ccccc3[nH]2)c1N | 92.8% | 60% | 75% | 37.3% | 27.7% | 68.6% | 61.8% | 58.1% | 98.1% | 93.4%
Nc1nc(-c2ccccc2Cl)cc(-c2ccc(Cl)cc2Cl)n1 | 75.4% | 87.7% | 89.5% | 76.2% | 49.8% | 68.5% | 52.7% | 90.2% | 64.9% | 91.4%
Cc1cccc2c(NCCN(C)C)c3cccc(C(=O)NCCN(C)C)c3nc12 | 6.76% (active) | 22.4% | -5.21% (active) | 4.88% (active) | -13.2% (active) | -43.7% (active) | 16.2% | 14.5% | 0.559% (active) | -20.1% (active)
CCN(CC)CCOc1nc2cc(OC)c(OC)cc2c2c1-c1ccc(OC)cc1C2=O | 77.3% | 74.3% | 83.9% | 60.9% | 25.6% | 73.9% | 66.1% | 87.8% | 72.7% | 64.1%
COc1cc(Nc2ccnc(NCCNc3ccnc4cc(Cl)ccc34)n2)cc(OC)c1 | 38.2% | 55.5% | 46.5% | 79.2% | 27.8% | 17.7% | 42.9% | 35.4% | 2.21% (active) | 63.9%
O=C(Nc1ccncc1)C(=O)c1cn(S(=O)(=O)c2cccc3ccccc23)c2ccccc12 | 62.1% | 76.8% | 86% | 95.1% | 85.7% | 48% | 77.8% | 77.5% | 101% | 95.1%
Clc1ccc(Nc2ccnc(NCCCNc3ccnc4cc(Cl)ccc34)n2)cc1 | 45.6% | 93.7% | -16.7% (active) | 19.6% | -28.8% (active) | -76% (active) | -65.1% (active) | -98.9% (active) | -91.1% (active) | 9.74% (active)
Cc1cc(N(CCCNc2ccnc3cc(Cl)ccc23)Cc2ccc3c(c2)OCO3)nc(N2CCCCC2)n1 | 6.38% (active) | 38.1% | -5.02% (active) | -45.1% (active) | -30.8% (active) | -43.9% (active) | -32.8% (active) | -91.5% (active) | -78.7% (active) | 11.1%
COc1cc(-c2cc(/C=C3\C(=O)Nc4cc(Cl)ccc43)[nH]n2)cc(OC)c1OC | 69.7% | 50.4% | 47.5% | 43.3% | 34.7% | 31.9% | 43% | 93.7% | 7.07% (active) | 43.8%
COc1ccc2c(c1)O/C(=C\c1ccc([N+](=O)[O-])s1)C2=O | 5.99% (active) | 69.9% | 29.7% | 45.6% | 2.82% (active) | -72.5% (active) | 33.9% | 69% | -30% (active) | -6.02% (active)
Clc1cc2c(c(CSc3nc4ccccc4n4cccc34)c1)OCOC2 | 77.9% | 134% | 83.2% | 88.2% | 66.6% | 59.8% | 29.9% | 93.4% | 84.1% | 106%
